# According to PubChem BioAssay AID687028 (Broad Institute, 2013):
# Screen size: about 1,400 compounds; about 55 (4%) were called active. How the calls were made is not given here. These entries were drawn from the full list. Entries that show only a call come without a potency. Potency and affinity values are given separately.
# Experiment: A549 cell toxicity, dose response, cytotoxicity control, plate reader, cherry-pick samples (AID 687028);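 further: cells incubated with compound for three days before reading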
# Conditions: series mostly up to 19.5 µM
row,Structure (SMILES),outcome
1,Cn1cc(CC(=O)Nc2ccc(Nc3cccnc3)cc2)c2ccccc21,inactive
2,O=S(=O)(c1ccc(F)cc1)N1CC[C@@H]2[C@H]1c1cc(-c3ccc(F)cc3)ccc1N[C@@H]2CO,inactive
3,CCC(=O)N1CC[C@@H]2[C@H](CO)Nc3ccc(-c4cccc(C#N)c4)cc3[C@@H]21,inactive
4,CCCCN(C(=O)c1ccc2c(c1)NC(=O)CS2)c1ccccc1,inactive
5,O=C(OCc1ccccc1)N1CCCC2CC1c1ccccc12 (configuration not stated),inactive
6,C[C@H](NC(=O)[C@@H]1CCCN1C(=O)OC(C)(C)C)c1ccccc1,inactive
7,CC1CCC(CN2CCN=C2Nc2ccccc2)CC1 (configuration not stated),inactive
8,COc1ccc(-c2oc3ccc(-c4cc(OC)c(OC)c(OC)c4)cc3c2-c2ccc(OC)nc2)cc1,inactive
9,COc1cc(-c2cnc3c(NC(C)=O)cc(-c4ccccc4CN(C)C)cn23)cc(OC)c1OC,inactive
10,O=C(C1CCCN(S(=O)(=O)c2cccnc2)C1)N1CCN(c2ccccn2)CC1 (configuration not stated),inactive
11,CCC(C)CN1C(=O)CSCC1(C)C(=O)Nc1ccc2c(c1)OCCO2 (configuration not stated),inactive
12,C[C@H](CO)N1C[C@H](C)[C@@H](CN(C)C(=O)CCCN(C)C)OCCCC[C@H](C)Oc2ccc(NC(=O)CCCN(C)C)cc2C1=O,inactive
13,CS(=O)(=O)N1[C@@H]2CNC[C@H]1C2c1ccc(-c2ccccc2)cc1 (some centres not stated),inactive
14,COc1cccc(-c2ccc(C3[C@@H]4CN(S(=O)(=O)c5cn(C)cn5)C[C@H]3N4)cc2)c1 (some centres not stated),inactive
15,O=C(NC1CCCCC1)[C@@H]1[C@@H](CO)[C@@H]2Cn3c(cccc3=O)[C@H]1N2Cc1cccnc1,inactive
16,CN(Cc1nccs1)C(=O)c1ccc(OC2CCN(Cc3ccccn3)CC2)cc1,inactive
17,COc1ccc(NC(=O)N[C@H]2CC[C@@H](CCn3cc(C4(O)CCCC4)nn3)O[C@@H]2CO)cc1,inactive
18,COc1ccc(NC(=O)N[C@@H]2CC[C@@H](CCNS(=O)(=O)c3cccc(Cl)c3)O[C@@H]2CO)cc1,inactive
19,O=C(NCCc1ccccc1)c1ccccc1NC(=O)C1CCCCC1C(=O)O (configuration not stated),inactive

row,Structure (SMILES),outcome
1,Cc1ccc(OCC(=O)NC2CCSc3ccccc32)cc1 (configuration not stated),inactive
2,CC1CC2=C(C(=O)O1)C(c1ccc(Cl)cc1)Nc1ccccc1N2 (configuration not stated),inactive
3,COc1ccc(C#Cc2ccc([C@H]3[C@@H](CO)N4CCCCN(S(=O)(=O)c5ccccc5)C[C@@H]34)cc2)cc1,inactive
4,C[C@H](CO)N1C[C@H](C)[C@@H](CN(C)Cc2ccc(Oc3ccccc3)cc2)Oc2ccc(NC(=O)Cn3cnnn3)cc2CC1=O,inactive
5,C[C@@H]1CCCCO[C@@H](CN(C)Cc2ccccc2)[C@@H](C)CN([C@H](C)CO)C(=O)c2cc(NC(=O)c3ccccc3)ccc2O1,inactive
6,C[C@H](CO)N1C[C@H](C)[C@@H](CN(C)C(=O)Cc2ccccc2)OCCCC[C@H](C)Oc2ccc(NS(=O)(=O)c3ccc(F)cc3)cc2C1=O,inactive
7,Cc1ccc(S(=O)(=O)N(C)C[C@@H]2OCCCC[C@H](C)Oc3ccc(NS(=O)(=O)c4c(C)noc4C)cc3C(=O)N([C@@H](C)CO)C[C@@H]2C)cc1,inactive
8,C[C@@H]1CCCCO[C@@H](CN(C)C(=O)c2ccccc2)[C@@H](C)CN([C@@H](C)CO)C(=O)c2cc(NS(=O)(=O)c3ccc(F)cc3)ccc2O1,inactive
9,C[C@@H]1CCCCO[C@@H](CN(C)S(=O)(=O)c2ccc(F)cc2)[C@@H](C)CN([C@H](C)CO)C(=O)c2cc(NC(=O)Nc3ccc(C(F)(F)F)cc3)ccc2O1,inactive
10,C[C@@H]1CCCCO[C@@H](CN(C)S(C)(=O)=O)[C@H](C)CN([C@@H](C)CO)C(=O)c2cc(NS(=O)(=O)c3ccc(Cl)cc3)ccc2O1,inactive
11,Cc1ccc(S(=O)(=O)N(C)C[C@@H]2OCCCC[C@H](C)Oc3ccc(NS(=O)(=O)c4c(C)noc4C)cc3C(=O)N([C@H](C)CO)C[C@H]2C)cc1,inactive
12,C[C@@H]1CN([C@H](C)CO)C(=O)c2cc(NC(=O)c3ccncc3)ccc2O[C@@H](C)CCCCO[C@H]1CN(C)Cc1ccc(Cl)c(Cl)c1,inactive
13,COc1ccccc1CN1[C@H](CO)[C@H]2c3ccccc3N(C(=O)c3ccncc3)C[C@H]21,inactive
14,COc1ccc(C)cc1N(CC(=O)Nc1ccc(S(=O)(=O)N2CCOCC2)cc1)S(C)(=O)=O,inactive
15,CCOc1ccc(C(=O)Nc2ccc(CN3CCOCC3)cc2)cc1Br,inactive
16,CCn1c(=O)n(CC)c2cc(N3CCCC3)c(NC(=O)c3ccc(C)cc3)cc21,inactive
17,Cc1ccccc1S(=O)(=O)N1C[C@@H](O)COC[C@@H]2O[C@H](CC(=O)N3CCCCC3)CC[C@H]21,inactive
18,C[C@@H]1CN([C@@H](C)CO)C(=O)Cc2cc(NS(=O)(=O)c3cn(C)cn3)ccc2O[C@H]1CN(C)Cc1ccc(C(=O)Nc2ccccc2N)cc1,inactive
19,CCCNC(=O)N1[C@H](CO)[C@@H](c2ccccc2)C12CN(C(=O)C1CCCCC1)C2,inactive

row,Structure (SMILES),outcome
1,O=C(CN1CCN(c2cccc(C(F)(F)F)c2)CC1)N(C1CCCC1)C1CCS(=O)(=O)C1 (configuration not stated),inactive
2,Cc1cc(OCC(=O)NC(Cc2ccc(Cl)cc2)C(=O)O)c2c(C)c(C)c(=O)oc2c1 (configuration not stated),inactive
3,CCc1nc(SCc2ccccc2C)n[nH]1,inactive
4,Cc1ccc(CCN2CC(C(=O)NCCc3ccccc3)CC2=O)cc1 (configuration not stated),inactive
5,Cc1noc(C)c1S(=O)(=O)Nc1cccc2c1O[C@H](CN(C)C(=O)NC(C)C)[C@H](C)CN([C@@H](C)CO)C2=O,inactive
6,CC(C)C[C@@H](COc1ccccc1)N1CCN(Cc2ccccc2)CCC1=O,inactive
7,COc1ccc(NC(=O)N(C)C[C@H]2OCCCC[C@@H](C)Oc3ccc(NS(C)(=O)=O)cc3C(=O)N([C@H](C)CO)C[C@H]2C)cc1,inactive
8,C[C@H](CO)N1C[C@H](C)[C@@H](CN(C)C(=O)Nc2ccc(C(F)(F)F)cc2)OCCCC[C@H](C)Oc2ccc(NS(=O)(=O)c3cccs3)cc2C1=O,inactive
9,C[C@H](CO)N1C[C@H](C)[C@@H](CN(C)C(=O)Nc2ccc(C(F)(F)F)cc2)OCCCC[C@H](C)Oc2ccc(NS(=O)(=O)c3ccc(F)cc3)cc2C1=O,inactive
10,COc1ccc(S(=O)(=O)Nc2ccc3c(c2)C(=O)N([C@@H](C)CO)C[C@H](C)[C@@H](CN(C)C(=O)Nc2ccc(C(F)(F)F)cc2)OCCCC[C@H](C)O3)cc1,inactive
11,COc1cccc(CNC(=O)[C@H]2[C@H](CO)[C@H]3Cn4c(ccc(-c5ccncc5)c4=O)[C@H]3N2C)c1,inactive
12,N#C[C@H]1[C@@H](c2ccc(C3=CCCCC3)cc2)[C@@H](CO)N1S(=O)(=O)c1cccc(F)c1,inactive
13,CCOc1ccc(NC(=O)CN(C)C(=O)c2ccccc2OCc2c(C)noc2C)cc1OCC,inactive
14,COc1ccc(N2CCN(c3cc(C(=O)NC4CCCCC4)ncn3)CC2)cc1OC,inactive
15,CC(C)(C)OC(=O)N[C@H]1C=C[C@@H](CC(=O)OCC(F)(F)F)C1,inactive
16,CCN(CC)c1ccc2cc(C(=O)NCc3ccc(F)cc3)c(=N)oc2c1,inactive
17,CC(=O)OCCCN(C)CC/C=C1/c2ccccc2CSc2ccccc21,inactive
18,CC(C)Oc1ccc(S(=O)(=O)N2CCOCC2)cc1NC(=O)Cc1ccsc1,inactive
19,Cc1ccccc1CN1CCN(CC(=O)NC(C)c2ccccc2)CC1 (configuration not stated),inactive
